From PubChem BioAssay come the findings set out here.

Results filed as inconclusive are left out. Activity calls are given as the source filed them.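 How the source made its calls, unless noted: active means response below a set limit, under 55% cells CD8-positive and vesicle-bound, and CD8 cells' 90th-percentile brightness under 279; inactive means the rest.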

A short description of test [1]: rapamycin-like changes in RPL19A-GFP expression – cell-based, S. cerevisiae, multiplex flow cytometry, primary screen (AID 1862; in the data active means percent of DMSO control GFP below about 86%;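 further: lower values mimic rapamycin by blocking the RPL19A rise seen in DMSO cells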). To be noted: S. cerevisiae RPL19A-GFP strain, flow cytometry fluorescence, 3 h; at 10 µM; stronger effect = lower value.
A short description of test [2]: TOR pathway GLN3 branch reporter MEP2-GFP changes – S. cerevisiae, multiplex flow cytometry, primary screen (AID 1867;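 active means GFP response, as percent of the DMSO control, above the screen-wide mean plus 3 SD, about 139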;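 further: median GFP channel fluorescence of barcode-gated MEP2-GFP cells measured by flow cytometry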). The settings on record: S. cerevisiae MEP2-GFP strain, 3 h, at 10 µM, stronger effect = higher value, 100% means same as DMSO wells.
Test [3] in a line: TOR pathway RTG branch CIT2 reporter changes – S. cerevisiae, GFP fusion, multiplex flow cytometry, primary screen (AID 1870;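 active means percent response above a set limit, the screen-wide mean plus 3 SD, cut at about 130% in these data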;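 further: barcoded CIT2-GFP strain pooled with four other GFP strains with rapamycin as positive control; median GFP fluorescence per well over plate mean of DMSO wells so 100% = DMSO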). To be noted: S. cerevisiae CIT2-GFP expression, 3 h, at 10 µM, stronger effect = higher value.
Test [4] can be described thus: TOR pathway LAP4-GFP level changes – S. cerevisiae, multiplex flow cytometry, primary screen (AID 1873;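 active means GFP signal, as percent of the solvent control, above the screen mean plus 3 SD, about 149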). The settings on record: S. cerevisiae LAP4-GFP expression, 3 h, at 10 µM, stronger effect = higher value.
The nature of test [5]: yeast AGP1-GFP level changes, GLN3 branch – cell-based, multiplex flow cytometry, S. cerevisiae, primary screen (AID 1887;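 active means GFP signal above the screen-wide mean plus 3 SD, that is over about 124.5% of the solvent control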;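 further: AGP1-GFP fusion strain of S. cerevisiae within a five-strain barcoded multiplex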). To be noted: 3 h, at 10 µM, stronger effect = higher value.
A short description of test [6]: reduced mouse 2C T cell binding to pMHC/ICAM-1 vesicles – MLPCN validation set, flow cytometry, LFA-1/ICAM-1 modulator project, pilot screen (AID 2523).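 On vesicle binding response: mean PE anti-B7-1 fluorescence of CD8+ cells relative to row control; 100% = QL9-loaded vesicles with DMSO vehicle in the same plate row.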 The settings on record: 2C mouse CD8+ T cells, at 7 µM, stronger effect = lower value; double positive events: measured here: CD8+/vesicle+ event percentage.
For test [7], the target named is Integrin beta-1 (Homo sapiens) + Integrin alpha-4 (Homo sapiens) (UniProt P13612+P05556). The test is described as follows: alpha4beta1 integrin LIBS antibody binding reduction – U937 cells, HUTS-21 mAb, flow cytometry, validation set, VLA-4 allosteric modulator project, pilot screen (AID 2674;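 active means inhibition above 50%, about 3 SD of the validation set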;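 further: antibody binding induced by the VLA-4 ligand LDV present at three times its Kd; 0% = LDV ligand with antibody and no compound and 100% = antibody without LDV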). To be noted: HUTS-21 LIBS mAb binding, at 6.7 µM, stronger effect = higher value, binding induced by LDV ligand.

Test [8] can be described thus: calorie-restriction mimetic ROS inhibitors, yeast – validation compound set, pilot screen (AID 2706;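 active means superoxide response below 65% of plate, a cut near 3 SD across the whole screen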;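 further: yeast exposed to compound for one week at 30 degrees C before staining; 100% = mean of all compound wells on the same plate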). To be noted: S. cerevisiae aging, superoxide DHE fluorescence; at 10 µM; stronger effect = lower value.
Test [9] has as its target Beta-adrenergic receptor kinase 1 (Homo sapiens) (UniProt P25098). Kind of test: GRK2 binders displacing RNA aptamer, biochemical, validation, human GRK2, bead flow cytometry (AID 488806;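 active means aptamer binding inhibition above 30%, about 3 SD of noise from non-fluorescent compounds; inactive means inhibition at or below 30%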). The settings on record: bead-bound GRK2, FAM-aptamer displacement, at 10 µM, stronger effect = higher value.
The target of test [10] is Beta-2 adrenergic receptor (Homo sapiens) (UniProt P07550). Kind of test: agonist-induced loss of surface beta2AR – cell-based, FAP fluorogen, flow cytometry, validation set, pilot screen (AID 504459;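 active means percent response above 42, roughly 3 SD of non-fluorescent test compounds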;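 further: agonist-driven loss of surface beta2AR via internalization measured by FAP dye flow cytometry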). The settings on record: Am2.2-beta2AR cells, at 10 µM, stronger effect = higher value.
The target of test [11] is AP-2 complex subunit beta (Homo sapiens) (UniProt P63010). The test is described as follows: beta-arrestin/AP2 interaction blockers – biochemical, validation set, GST-AP2 beads, flow cytometry, pilot screen (AID 504541;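 active means inhibition above 54%, about 3 SD of non-fluorescent compounds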;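 further: AP2 carries R879A mutation and is captured from E. coli lysate; bead-bound FITC arrestin peptide fluorescence measuring arrestin peptide binding to AP2; 0% = DMSO wells and 100% = excess unlabeled arrestin peptide control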). The settings on record: FITC arrestin peptide, at 10 µM, stronger effect = higher value, AP2 beta2 appendage fragment, R879A mutant.
Test [12] is described as follows: cytosolic pH regulators acting via V-ATPase – S. cerevisiae, pHLuorin, HTS validation (AID 504600; in the data active means response above about 15%;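 further: plate controls were DMSO for no effect and reference compound for full effect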). The settings on record: V-ATPase proton transport, at 10 µM, stronger effect = higher value.
Test [13] deals with anti-desmoglein-3 scFv antibody binding to human DSG3. Kind of test: blockers of pathogenic pemphigus antibody–desmoglein-3 binding – biochemical, validation compound set, bead-based, flow cytometry, pilot screen (AID 588368;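 active means binding below the plate cutoff, the plate median minus 3 SD, with a reading above zero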;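 further: signal is the median channel fluorescence of bead-bound GFP antibody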). To be noted: Protein G beads, DSG3-Fc, scFv-GFP binding, at 10 µM, stronger effect = lower value.
Test [14] is described as follows: Nile Red efflux blockade in pump-expressing yeast – validation compound set, multiplex, phenotypic, pilot screen (AID 588506;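 active means efflux inhibition above 0.42, the validation set average plus 4 SD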;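 further: Nile Red retained in cells so higher fluorescence means more efflux inhibition; 0 = negative control wells and 1 = enniatin B 25 µM full block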). To be noted: S. cerevisiae pump-expressing triplex, Nile Red efflux flow cytometry; at 10 µM; stronger effect = higher value; the pumps come from Candida albicans.
Test [15] addresses ATP-binding cassette sub-family B member 6 (Homo sapiens) (UniProt Q9NP58). Kind of test: blockers of ABCB6-driven porphyrin uptake – K562-ABCB6 cells, flow cytometry, validation set, pilot screen (AID 588550;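 active means inhibition above the screen-wide mean plus 3 SD, about 51%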;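 further: 0% = DMSO wells and 100% = benzethonium chloride 70 µM positive control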). To be noted: K562-ABCB6 porphyrin accumulation, 1 h, at 10 µM, stronger effect = higher value.
Test [16] is described as follows: AML differentiation inducers, ER-HoxA9 marrow cells – cell-based, GFP/MAC1 double positive, flow cytometry, validation set, primary screen (AID 588685;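 active means differentiation response of at least 50%, scaled between solvent and reference control, from cells with both markers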;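 further: compound exposure lasts four days before antibody staining and flow analysis; 0% = DMSO wells and 100% = 5 µM fulvestrant positive control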). To be noted: stronger effect = higher value, normalized: vehicle 0, fulvestrant 100.

Integrin beta-1 (Homo sapiens) + Integrin alpha-4 (Homo sapiens), sequence (P05556 whole entry, looked up): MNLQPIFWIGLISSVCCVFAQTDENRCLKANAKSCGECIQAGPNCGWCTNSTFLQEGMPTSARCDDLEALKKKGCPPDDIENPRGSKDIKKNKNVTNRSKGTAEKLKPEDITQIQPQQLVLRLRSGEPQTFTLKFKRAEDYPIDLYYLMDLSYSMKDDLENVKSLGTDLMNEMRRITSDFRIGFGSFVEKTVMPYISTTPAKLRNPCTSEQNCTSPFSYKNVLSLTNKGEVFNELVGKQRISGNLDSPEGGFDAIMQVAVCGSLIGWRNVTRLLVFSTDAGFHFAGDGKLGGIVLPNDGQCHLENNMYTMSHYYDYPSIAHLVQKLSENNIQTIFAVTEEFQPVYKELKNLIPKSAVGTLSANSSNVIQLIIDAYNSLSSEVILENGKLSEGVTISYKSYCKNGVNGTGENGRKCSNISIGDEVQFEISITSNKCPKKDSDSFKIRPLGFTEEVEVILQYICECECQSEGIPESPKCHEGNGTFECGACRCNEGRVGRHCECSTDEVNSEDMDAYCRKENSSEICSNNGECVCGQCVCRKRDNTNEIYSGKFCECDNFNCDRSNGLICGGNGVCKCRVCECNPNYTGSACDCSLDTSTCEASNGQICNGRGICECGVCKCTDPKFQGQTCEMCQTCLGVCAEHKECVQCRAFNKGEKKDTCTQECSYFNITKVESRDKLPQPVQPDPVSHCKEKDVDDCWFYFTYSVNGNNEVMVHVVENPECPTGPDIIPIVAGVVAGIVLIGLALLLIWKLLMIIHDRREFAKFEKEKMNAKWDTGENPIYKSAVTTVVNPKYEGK
Integrin beta-1 (Homo sapiens) + Integrin alpha-4 (Homo sapiens), sequence (P13612 whole entry, looked up): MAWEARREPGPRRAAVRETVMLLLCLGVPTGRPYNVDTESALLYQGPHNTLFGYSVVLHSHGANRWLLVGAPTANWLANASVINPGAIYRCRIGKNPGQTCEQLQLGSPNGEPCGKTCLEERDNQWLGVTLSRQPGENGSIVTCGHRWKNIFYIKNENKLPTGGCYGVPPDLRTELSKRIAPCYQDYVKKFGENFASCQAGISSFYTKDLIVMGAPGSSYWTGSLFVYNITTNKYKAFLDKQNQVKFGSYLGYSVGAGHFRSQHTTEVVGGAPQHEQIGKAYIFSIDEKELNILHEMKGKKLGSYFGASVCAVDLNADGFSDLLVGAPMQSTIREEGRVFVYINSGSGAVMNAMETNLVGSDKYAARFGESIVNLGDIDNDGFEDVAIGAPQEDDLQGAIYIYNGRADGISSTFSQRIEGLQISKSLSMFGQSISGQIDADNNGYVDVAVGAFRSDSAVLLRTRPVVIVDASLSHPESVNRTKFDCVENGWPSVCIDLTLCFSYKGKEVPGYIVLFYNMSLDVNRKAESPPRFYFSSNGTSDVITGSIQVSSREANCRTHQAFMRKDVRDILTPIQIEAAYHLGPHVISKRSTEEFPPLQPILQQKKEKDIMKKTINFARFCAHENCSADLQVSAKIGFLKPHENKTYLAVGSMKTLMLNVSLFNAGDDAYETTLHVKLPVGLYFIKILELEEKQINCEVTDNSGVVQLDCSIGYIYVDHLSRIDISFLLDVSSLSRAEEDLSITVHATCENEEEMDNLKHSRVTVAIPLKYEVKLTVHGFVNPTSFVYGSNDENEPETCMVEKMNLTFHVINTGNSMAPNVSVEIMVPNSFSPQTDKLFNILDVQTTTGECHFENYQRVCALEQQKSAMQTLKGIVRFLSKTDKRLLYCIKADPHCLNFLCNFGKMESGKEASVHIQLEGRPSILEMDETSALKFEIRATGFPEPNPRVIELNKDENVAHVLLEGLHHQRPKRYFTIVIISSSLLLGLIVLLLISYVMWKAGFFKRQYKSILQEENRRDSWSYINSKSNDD
Beta-2 adrenergic receptor (Homo sapiens), sequence (P07550 whole entry, looked up): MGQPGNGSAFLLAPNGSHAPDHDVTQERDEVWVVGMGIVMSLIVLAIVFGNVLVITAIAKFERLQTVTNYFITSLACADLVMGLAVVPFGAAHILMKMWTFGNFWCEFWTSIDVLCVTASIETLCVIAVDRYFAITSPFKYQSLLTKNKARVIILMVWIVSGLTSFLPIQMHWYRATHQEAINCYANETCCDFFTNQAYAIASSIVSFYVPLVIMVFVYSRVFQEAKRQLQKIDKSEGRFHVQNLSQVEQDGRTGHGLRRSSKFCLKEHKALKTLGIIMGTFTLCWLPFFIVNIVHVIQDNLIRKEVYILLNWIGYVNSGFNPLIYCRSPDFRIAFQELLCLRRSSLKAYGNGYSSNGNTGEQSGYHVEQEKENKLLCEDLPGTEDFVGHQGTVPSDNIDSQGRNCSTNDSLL
Beta-adrenergic receptor kinase 1 (Homo sapiens), sequence (P25098 whole entry, looked up): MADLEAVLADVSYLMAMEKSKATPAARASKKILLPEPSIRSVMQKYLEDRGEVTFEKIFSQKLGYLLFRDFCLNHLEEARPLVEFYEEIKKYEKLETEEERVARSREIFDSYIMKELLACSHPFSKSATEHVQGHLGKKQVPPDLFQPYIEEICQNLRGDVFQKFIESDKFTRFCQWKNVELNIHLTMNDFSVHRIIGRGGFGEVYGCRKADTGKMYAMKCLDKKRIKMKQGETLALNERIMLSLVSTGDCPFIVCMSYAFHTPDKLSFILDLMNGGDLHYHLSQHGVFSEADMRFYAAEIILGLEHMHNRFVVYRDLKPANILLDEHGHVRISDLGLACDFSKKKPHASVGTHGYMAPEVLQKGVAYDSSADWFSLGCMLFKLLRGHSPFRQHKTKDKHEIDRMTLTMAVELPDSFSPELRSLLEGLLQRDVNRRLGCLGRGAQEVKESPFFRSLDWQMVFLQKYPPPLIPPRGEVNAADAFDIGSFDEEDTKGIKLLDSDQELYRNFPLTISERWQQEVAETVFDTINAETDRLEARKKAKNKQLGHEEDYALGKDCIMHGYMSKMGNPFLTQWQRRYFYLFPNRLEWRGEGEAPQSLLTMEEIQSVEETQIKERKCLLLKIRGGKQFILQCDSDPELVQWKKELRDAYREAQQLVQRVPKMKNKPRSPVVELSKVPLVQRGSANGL
ATP-binding cassette sub-family B member 6 (Homo sapiens), sequence (Q9NP58 whole entry, looked up): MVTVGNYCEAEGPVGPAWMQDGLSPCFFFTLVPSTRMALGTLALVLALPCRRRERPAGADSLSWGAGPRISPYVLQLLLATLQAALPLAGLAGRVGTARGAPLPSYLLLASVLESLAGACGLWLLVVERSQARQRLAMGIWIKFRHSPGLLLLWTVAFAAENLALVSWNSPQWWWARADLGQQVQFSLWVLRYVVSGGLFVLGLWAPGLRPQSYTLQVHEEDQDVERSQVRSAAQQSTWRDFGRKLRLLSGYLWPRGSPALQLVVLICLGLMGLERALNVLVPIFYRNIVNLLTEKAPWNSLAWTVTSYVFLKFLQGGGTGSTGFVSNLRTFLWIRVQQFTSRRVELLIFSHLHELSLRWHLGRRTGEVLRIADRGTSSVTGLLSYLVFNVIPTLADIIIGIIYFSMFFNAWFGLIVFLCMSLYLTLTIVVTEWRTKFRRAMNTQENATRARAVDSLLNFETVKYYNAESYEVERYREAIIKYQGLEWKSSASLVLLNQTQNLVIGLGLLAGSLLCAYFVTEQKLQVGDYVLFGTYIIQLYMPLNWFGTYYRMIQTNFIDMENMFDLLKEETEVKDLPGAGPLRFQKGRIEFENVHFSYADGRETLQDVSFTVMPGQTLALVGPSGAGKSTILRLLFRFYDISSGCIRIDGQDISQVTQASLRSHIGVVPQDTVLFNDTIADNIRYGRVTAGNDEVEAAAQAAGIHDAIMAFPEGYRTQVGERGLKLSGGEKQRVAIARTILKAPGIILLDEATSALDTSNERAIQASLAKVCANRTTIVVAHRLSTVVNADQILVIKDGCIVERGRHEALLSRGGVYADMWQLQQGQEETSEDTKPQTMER
AP-2 complex subunit beta (Homo sapiens), sequence (P63010 whole entry, looked up, the tested form may be a part, one chain of several): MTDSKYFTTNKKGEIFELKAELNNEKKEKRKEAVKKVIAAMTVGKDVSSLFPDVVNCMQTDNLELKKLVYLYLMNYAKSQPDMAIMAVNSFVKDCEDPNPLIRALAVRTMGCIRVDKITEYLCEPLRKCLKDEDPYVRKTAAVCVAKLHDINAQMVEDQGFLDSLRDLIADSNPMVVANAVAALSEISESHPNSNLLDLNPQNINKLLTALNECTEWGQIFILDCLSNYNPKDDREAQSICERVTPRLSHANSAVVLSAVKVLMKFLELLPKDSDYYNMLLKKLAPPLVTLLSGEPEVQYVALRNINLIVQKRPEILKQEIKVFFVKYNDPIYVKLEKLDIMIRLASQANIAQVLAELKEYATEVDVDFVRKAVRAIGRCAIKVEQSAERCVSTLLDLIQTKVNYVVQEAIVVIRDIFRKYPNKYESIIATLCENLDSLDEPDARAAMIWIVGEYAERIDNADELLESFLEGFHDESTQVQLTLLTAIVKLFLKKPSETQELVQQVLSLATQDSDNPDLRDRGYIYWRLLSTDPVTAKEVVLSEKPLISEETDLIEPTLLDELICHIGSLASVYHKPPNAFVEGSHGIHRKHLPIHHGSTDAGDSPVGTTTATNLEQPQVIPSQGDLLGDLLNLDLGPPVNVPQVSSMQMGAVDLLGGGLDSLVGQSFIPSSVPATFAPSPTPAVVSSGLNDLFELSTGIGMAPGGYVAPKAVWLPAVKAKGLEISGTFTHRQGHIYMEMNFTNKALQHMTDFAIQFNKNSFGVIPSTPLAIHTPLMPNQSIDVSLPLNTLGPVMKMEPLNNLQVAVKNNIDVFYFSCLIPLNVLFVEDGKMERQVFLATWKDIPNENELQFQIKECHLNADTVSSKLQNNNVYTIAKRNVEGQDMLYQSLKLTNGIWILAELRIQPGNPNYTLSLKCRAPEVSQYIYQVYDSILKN

Turning to `O=C(O)/C=C/c1cccc(OCc2ccccc2)c1`, the percent of DMSO control GFP in [1] is 93.8% (inactive). In addition, the GFP response vs DMSO in test [2] is 105% (inactive); in [4], 123% (inactive). In addition, the percent response of DMSO control in test [3] is 93.4% (inactive). Further, the GFP response, % of DMSO in test [5] was 82.2% (inactive). Further, the double positive events in test [6] is 58.1%. Besides, the vesicle binding response in test [6] is 131% (inactive). Moreover, the inhibition in test [7] was 5.61% (inactive); in [11], 13.5% (inactive); in [15], 8% (inactive). In addition, in [8], the superoxide response (% of plate) is 104% (inactive). Besides, the aptamer binding inhibition in [9] was 3% (inactive). In addition, the response in [10] was 4.34% (inactive); in test [12] it was -4.03% (inactive). Also, in test [13], the binding (% of control) was 94.3% (inactive). For the same compound, the efflux inhibition (fraction of control) in [14] is -0.24 (inactive). In test [16], the differentiation response was -8.96% (inactive).

As to `COc1ccccc1Oc1c(C)oc2c(CN3CCN(CCO)CC3)c(O)ccc2c1=O`, the percent of DMSO control GFP in test [1] was 104% (inactive). For the same compound, the GFP response vs DMSO in test [2] was 101% (inactive); in test [4] it was 98% (inactive). Besides, the percent response of DMSO control in [3] was 109% (inactive). Besides, the GFP response, % of DMSO in [5] was 104% (inactive). Also, in [6], the double positive events worked out at 58.7%. Also, the vesicle binding response in [6] is 111% (inactive). Also, the inhibition in test [7] was -11.8% (inactive); in test [11], -2.65% (inactive); in test [15], -1% (inactive). The superoxide response (% of plate) in [8] was 96.1% (inactive). Moreover, the aptamer binding inhibition in test [9] was -1% (inactive). In addition, the response was 6.51% (inactive) in test [10] and 0.24% (inactive) in test [12]. The binding (% of control) in [13] is 103% (inactive). The efflux inhibition (fraction of control) in test [14] is -0.14 (inactive). For the same compound, the differentiation response in test [16] is 11.5% (inactive).

As for `OCCC1CN(Cc2nc(-c3ccccc3)cs2)CCN1Cc1ccc(F)cc1` (stereo not given), the percent of DMSO control GFP in test [1] is 106% (inactive). Besides, the results for the GFP response vs DMSO in test [2] and in test [4] were 98.7% (inactive) and 100% (inactive), respectively. Further, the percent response of DMSO control in test [3] was 115% (inactive). Moreover, the GFP response, % of DMSO in test [5] was 104% (inactive). The double positive events in test [6] came out at 68.6%. Also, in test [6], the vesicle binding response was 312% (inactive). Moreover, the inhibition in [7] was -6.45% (inactive); in test [11], -6.97% (inactive); in [15], 9% (inactive). Besides, the superoxide response (% of plate) in [8] was 103% (inactive). For the same compound, the aptamer binding inhibition in test [9] is 0% (inactive). Also, the response in test [10] was 2.61% (inactive); in [12], -2.6% (inactive). Also, the binding (% of control) in test [13] is 100% (inactive). Also, the efflux inhibition (fraction of control) in [14] is 0.31 (inactive). In test [16], the differentiation response is -6.03% (inactive).

With `O=C(O)C1CSC(c2ccco2)N1` (stereo not given), the percent of DMSO control GFP in [1] was 102% (inactive). Moreover, the GFP response vs DMSO is 103% (inactive) in test [2] and 120% (inactive) in test [4]. Also, the percent response of DMSO control in [3] was 102% (inactive). The GFP response, % of DMSO in [5] was 124% (inactive). In [6], this compound yielded a double positive events of 60.6%. For the same compound, in [6], the vesicle binding response is 168% (inactive). Besides, the values for the inhibition in [7], in [11] and in [15] were -19% (inactive), 10% (inactive) and 2% (inactive), respectively. The superoxide response (% of plate) in test [8] is 100% (inactive). Also, the aptamer binding inhibition in test [9] was 33% (active). The response in test [10] was -18.6% (inactive); in test [12] it was -1.58% (inactive). The binding (% of control) in test [13] was 99.5% (inactive). Also, in test [14], the efflux inhibition (fraction of control) is 0.04 (inactive). Besides, the differentiation response in test [16] was -2.03% (inactive).

Turning to `O=C(NC1CCCCC1)c1cc2nc(-c3ccco3)cc(C(F)(F)F)n2n1`, in test [1], the percent of DMSO control GFP was 89.5% (inactive). The GFP response vs DMSO in test [2] was 106% (inactive); in test [4], 78.7% (inactive). Further, in test [3], the percent response of DMSO control is 102% (inactive). Moreover, in test [5], the GFP response, % of DMSO was 88.2% (inactive). Also, in test [6], the double positive events came out at 43.2%. Also, the vesicle binding response in test [6] was 158% (inactive). For the same compound, the inhibition is -1.3% (inactive) in test [7], 1.72% (inactive) in test [11] and 9% (inactive) in test [15]. The superoxide response (% of plate) in test [8] is 111% (inactive). Also, the aptamer binding inhibition in test [9] was 0% (inactive). The results for the response in test [10] and in [12] were -19.4% (inactive) and 8.07% (inactive), respectively. Further, in test [13], the binding (% of control) was 107% (inactive). The efflux inhibition (fraction of control) in test [14] is 0.09 (inactive). For the same compound, in test [16], the differentiation response is 20.5% (inactive).
